# Only a selection was taken, and hits are over-represented in it overall.
# Glioma ERSR ind: induces the endoplasmic reticulum stress response in human glioma cells; U87-MG GRP78 promoter luciferase reporter, 16 h; Potency, µM, without a hit: at the highest dose activation, most hits filed as activators; actives 0.02% (n = 420,000); AID 602332; further: series mostly up to about 76 µM; % of control where 0% means no effect; nearly all actives have a fitted effect of over 35% in size
#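 Stably transfected U87-MG human glioma cells carrying a GRP78-based luminescent sensor were seeded at 1000 cells/well, pin-dosed with compounds and incubated 16 h. Luciferase reagent was then added, and end-point luminescence was read after 10 min at room temperature.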
# 12-LOX inh: ALOX12 (human) lipoxygenase inhibition; actives 1.1% (n = 580,000); P18054; purified 12hLO, xylenol orange hydroperoxide absorbance; AID 1671190; Potency, µM (titrated, usually from 108 µM), without a hit: top-dose activity change, negative = inhibition, hits mostly inhibitors; further: on the % scale 0 is the no-effect control and ±100 the full control effect
# Target sequence (P18054 whole entry, looked up): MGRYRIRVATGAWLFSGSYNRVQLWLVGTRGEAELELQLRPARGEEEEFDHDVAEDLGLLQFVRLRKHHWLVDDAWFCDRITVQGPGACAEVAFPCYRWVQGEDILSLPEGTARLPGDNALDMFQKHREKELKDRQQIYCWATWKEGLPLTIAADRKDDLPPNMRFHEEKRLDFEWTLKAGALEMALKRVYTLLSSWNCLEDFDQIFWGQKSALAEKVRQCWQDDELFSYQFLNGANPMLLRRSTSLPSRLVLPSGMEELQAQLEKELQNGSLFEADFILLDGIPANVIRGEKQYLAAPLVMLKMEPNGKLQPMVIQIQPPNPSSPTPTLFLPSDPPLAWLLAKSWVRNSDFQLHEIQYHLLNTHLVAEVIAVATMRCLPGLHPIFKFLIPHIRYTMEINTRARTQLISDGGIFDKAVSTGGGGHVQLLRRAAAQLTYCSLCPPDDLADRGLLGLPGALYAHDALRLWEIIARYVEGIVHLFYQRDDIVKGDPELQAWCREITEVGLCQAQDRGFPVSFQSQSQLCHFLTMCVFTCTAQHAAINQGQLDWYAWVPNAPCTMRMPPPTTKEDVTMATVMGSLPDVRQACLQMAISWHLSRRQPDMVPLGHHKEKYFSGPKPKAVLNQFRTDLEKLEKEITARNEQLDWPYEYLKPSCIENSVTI
#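 Purified human 12hLO at 150 nM in 25 mM Hepes, 0.01% Triton X-100, pH 7.0, preincubated 15 min at room temperature with compound. Reaction started with 40 uM arachidonic acid, 30 min at room temperature. Hydroperoxide measured by Fe-xylenol orange, 573/405 nm absorbance ratio.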
# G9a inh: inhibitors of human histone lysine methyltransferase G9a; G9a H3K9 monomethylation, AlphaScreen, 2 h; Potency, µM (doses to about 102 µM), without a hit: at the top dose activity, negative = inhibition, usual class: inhibitors; actives 8.8% (n = 350,000); AID 504332; further: on the % scale 0 is the no-effect control and ±100 the full control effect; nearly all actives have a fitted effect of over 75% in size
#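 Step 1: enzyme (final 20 nM) with compound, 15 min RT. Step 2: substrate peptide 500 nM and SAM 20 uM, 2 h RT. Step 3: anti-H3K9me1 antibody and AlphaScreen beads, 10 min, then plate read.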
# VDR inhibitor: blocks the human vitamin D receptor. VDR-SRC2-3 peptide fluorescence polarization, 2 h. Potency, µM, without a hit: max response, negative = inhibition, hits mostly inhibitors. actives 0.93% (n = 400,000); further: on the % scale 0 is the no-effect control and ±100 the full control effect
#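 Fluorescence polarization assay measuring small-molecule disruption of VDR binding to the coregulator peptide SRC2-3. Compounds were pin-transferred (23 nl) into the reagent mix and incubated 2 h at room temperature before reading.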
# Sfp inh: inhibitors of Bacillus subtilis Sfp phosphopantetheinyl transferase | Potency, µM, inactives show largest response in the series, negative = inhibition, most hits filed as inhibitors | actives 3.5% (n = 310,000) | Q9F4F7 | Biochemical Sfp PPTase activity, qHTS;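 further: the enzyme is Sfp with the accession as filed and its product quenches rhodamine fluorescence; 0% = enzyme reaction without inhibitor and -100% = no enzyme wells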
#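 Fluorescence-quenching assay with 15 nM Sfp, 5 uM rhodamine-CoA and 12.5 uM BHQ-2-labelled ybbR peptide in pH 7.6 Hepes/MgCl2 buffer. Enzyme was pre-incubated with compound for 15 min at room temperature. Rate was taken from the 30-min fluorescence change (525/598 nm).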
# Starred values were filed as active, the others as inactive; ? = inconclusive; · = no result given; [ ] = dose if it differs, or a comment. The call rests on the fitted dose curve; in most records, active means well fitted curve in the direction sought with a large enough effect; inconclusive means small, poorly fitted or top-dose-only effect, or another doubt; inactive means no such curve, though single readings can be large; an effect the other way counts as inactive or inconclusive. Potency means the concentration at half of the fitted maximal effect.
SMILES,Glioma ERSR ind,12-LOX inh,G9a inh,VDR inhibitor,Sfp inh
COc1ccc(N2CCN(C(=O)c3cc4c(C)nc5ccccc5c4o3)CC2)cc1,-6%,3%,50µM*,-14%,-17%
Cc1oc(-c2nc(C#N)c(NCCCN(C)C)o2)cc1S(=O)(=O)N1CCCC1,·,-6%,·,·,·
COc1ccc(-c2coc3cc(O)ccc3c2=O)c(O)c1O,-2%,·,?,50µM*,-99%
FC(F)(F)c1ccccc1-n1c(-c2cnccn2)n[nH]c1=S,-6%,?,?,9%,?
CC(Sc1nnc(-c2cccs2)n1C1CC1)C(=O)NC(C)(C)C (stereo unspecified),·,-5%,·,·,·
CCC(=O)N1N=C(c2ccc(NS(=O)(=O)c3ccc(C)cc3)cc2)CC1c1ccco1 (stereo unspecified),-7%,?,·,2%,·
CCc1c(C)sc(NC(=O)Cc2ccccc2Cl)c1C#N,·,-6%,·,·,·
NC(=O)c1c(NC(=S)Nc2ccc(F)cc2)sc2c1CCCC2,1%,?,22µM*,-19%,22µM*
N#C/C(=C/C1=Cc2cc(Cl)ccc2OC1)c1nc2ccccc2[nH]1,·,16µM*,·,·,·
COc1cc(C2C(C(=O)N3CCOCC3)=C(C)NC3=C2C(=O)CCC3)ccc1OC(C)=O (stereo unspecified),-2%,-1%,1.6µM*,10%,?
COc1c(OC)c(O)c2c(=O)cc(-c3c(O)cccc3O)oc2c1OC,4%,?,13%[12.7 µM],0%,20µM*
CCCc1cc(C(=O)Nc2sc(C)c(CC)c2C#N)no1,1%,-29%,14%[59 µM],?,56µM*
COc1ccc(CNc2ncnc3ccc(-c4ccoc4)cc23)c(OC)c1,-3%,-27%,-29%[0.501 µM],40µM*,-2%
CCSc1nnc(-c2nn(Cc3ccccc3)c(=O)c3ccccc23)o1,·,-7%,·,·,·
Oc1ccc(C(=S)N2CCN(Cc3ccccc3)CC2)cc1,-2%,-10%,2.2µM*,50µM*,16µM*
C#CCN1CCC(C(=O)NC(c2ccccc2)C(F)(F)F)CC1 (stereo unspecified),·,-6%,·,·,·
CCN(Cc1ccccc1)c1ncncc1-c1nc(-c2ccccc2)no1,·,49%,·,·,·
CNC(=O)NCCC1CCN(C(=O)Nc2cccc(Cl)c2)CC1,·,-4%,·,·,·
COc1ccc(Nc2nc(N3CCOCC3)nc3c2cnn3C)cc1,·,25%,·,·,·
O=C(CN1CCc2ccccc2C1)c1cccs1,1%,?,?,-11%,56µM*
CCc1ccc(OCC(=O)Nc2onc3c2CC(C)CC3)cc1 (stereo unspecified),·,-14%,·,·,·
Cc1ccc(S(=O)(=O)CCC(=O)c2ccc(F)cc2)cc1,-18%,0%,126%,?,6%
COC(=O)C1=C(C(=O)OC)SC(=C(Cl)C(=S)Oc2ccccc2)S1,·,-1%,·,·,·
CCOCCCNCC(=O)NCC1CCCCC1,-5%,?,20µM*,-1%,-23%
CCCn1c(C(O)(c2nc3ccccc3n2CCC)C(F)(F)F)nc2ccccc21,·,-31%,·,·,·
SMILES,Glioma ERSR ind,12-LOX inh,G9a inh,VDR inhibitor,Sfp inh
COc1c(/C=C2\SC(=Nc3ccccc3Cl)NC2=O)cccc1[N+](=O)[O-],19%,?,-49%,-17%,-19%
Cc1ccc(S(=O)(=O)NCCc2nnc3ccc(SCc4cc(C)ccc4C)nn23)cc1,·,20%,·,·,·
O=C(CCNC(=O)c1ccccc1)Nc1ccc(F)c(Cl)c1,-3%,-7%,7%[59 µM],-8%,35%
CCCN(CCC(=O)Nc1ccccc1F)CC1CC1,-4%,0%,-50%[12.7 µM],-2%,6%
Cc1ccc(C)c(NC(=O)CCC(=O)N/N=C/c2ccc[nH]2)c1,-6%,6%,·,21%,-17%
NC(=O)c1c(NC(NC(=O)c2ccco2)(C(F)(F)F)C(F)(F)F)sc2c1CCCC2,4%,0%[57.4 µM],?,-9%,22µM*
COc1ccc(CNC(=O)c2ccc3nc(Cc4ccccc4F)oc3c2)cc1,·,8%,·,·,·
CCOC(=O)c1c(C)[nH]c(C=Nc2ccccc2)c1O,·,·,?,·,40µM*
COc1ccc(N/C=C(\C#N)c2ccc(OCCCF)cc2)cc1,0%,0%,-12%[12.7 µM],6%,-5%
OCCN(Cc1ccccc1)Cc1ccc(Cl)cc1Cl,-4%,?,7.1µM*,5%,-20%
O=C1NN(c2ccccc2)C(=O)/C1=C\c1coc2ccc(O)cc2c1=O,-4%,?,14%[12.7 µM],22µM*,79µM*
